Compound activity from PubChem BioAssay.
Shown are actives, neighbours in structure and some others; about 4.3% of the full set was active somewhere.
FGF22 binding-1 – binders of recombinant human FGF22 by thermal shift | activity (Tm shift, normalised), % at 9.99 µM | SYPRO orange fluorescence; percent of sucrose octasulfate shift, DMSO zero | hit rate 1.5% among 340,000;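 active means mean Tm shift, scaled 0 neutral to 100 positive control, at about 1.3% or above, every replicate too, limit read from the data; inconclusive means no clear call, values can overlap the other calls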
Target sequence (Q9HCT0 whole entry, looked up): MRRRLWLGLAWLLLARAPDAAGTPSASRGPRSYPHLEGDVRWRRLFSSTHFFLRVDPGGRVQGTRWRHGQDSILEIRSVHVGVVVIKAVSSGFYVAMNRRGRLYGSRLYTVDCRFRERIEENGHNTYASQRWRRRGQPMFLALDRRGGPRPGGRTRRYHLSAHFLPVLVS
AF4-AF9 inh – inhibitors of human MLL-AF4/AF9 interaction; P42568; AlphaScreen, biotin-AF4 peptide binding to FLAG-AF9; inhibition, % at 10 µM; hit rate 0.47% among 350,000; AID 651704;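 active means every replicate reaching a set inhibition limit, whatever the replicate mean, cut at about 25% in these data; inconclusive means mean inhibition reaches that limit but some replicates miss it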
Target sequence (P42568 whole entry, looked up): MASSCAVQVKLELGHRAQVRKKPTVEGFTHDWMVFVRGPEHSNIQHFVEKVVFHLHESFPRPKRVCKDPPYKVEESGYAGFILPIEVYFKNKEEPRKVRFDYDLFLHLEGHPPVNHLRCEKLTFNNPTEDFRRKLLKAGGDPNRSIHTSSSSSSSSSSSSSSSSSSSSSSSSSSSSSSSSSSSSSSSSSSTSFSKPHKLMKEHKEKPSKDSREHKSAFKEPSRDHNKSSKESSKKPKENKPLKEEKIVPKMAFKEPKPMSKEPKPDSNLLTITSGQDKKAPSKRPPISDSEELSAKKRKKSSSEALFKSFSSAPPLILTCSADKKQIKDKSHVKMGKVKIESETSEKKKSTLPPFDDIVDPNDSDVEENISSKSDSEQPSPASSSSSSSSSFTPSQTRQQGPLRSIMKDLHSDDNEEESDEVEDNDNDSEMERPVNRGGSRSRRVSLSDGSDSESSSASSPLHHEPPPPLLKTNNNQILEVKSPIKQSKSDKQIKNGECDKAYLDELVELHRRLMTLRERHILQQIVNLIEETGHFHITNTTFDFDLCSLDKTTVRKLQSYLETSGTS
Wnt bcat act – activators of Wnt/beta-catenin signaling; activation, % at 9.35 µM; Wnt/beta-catenin reporter cell assay, activator, plate reader; hit rate 1.2% among 300,000; in the data active means activation above about 30%, passing the limit was not always enough; inconclusive means no clear call, values can overlap the other calls
SMARCA2 activ – SMARCA2 function activation, primary screen; MG213 cells, MMTV-luciferase reporter, dexamethasone, overnight; activation, % at 9.1 µM; hit rate 1% among 370,000; AID 652017; in the data active means activation above about 7.8%
MITF TRPM1 HTS – activators of MITF-driven TRPM1 promoter activity in SK-MEL-5 cells; SK-MEL-5 TRPM1-promoter luciferase, 24 h; % of positive control, neutral wells = 0; activation, % at 12.5 µM; hit rate 0.75% among 300,000;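 active means mean activation of at least 80% with every replicate also reaching 80%; inconclusive means mean reaches 80% but some replicate falls short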
esBAF inh – blocks esBAF chromatin remodeling in mouse ES cells. reporter increase, % at 12.5 µM. hit rate 2% among 350,000. AID 602393. Bmi1-luciferase knock-in reporter, 24 h; 100% = twice the neutral-well signal; in the data active means activation above about 40%; inconclusive means no clear call, values can overlap the other calls;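 further: a rise in the Bmi1 reporter signal indicates esBAF inhibition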
esBAF Ring1 qPCR – de-represses Ring1 in mouse ESCs, confirming esBAF inhibition; shares compounds with esBAF inh; AID 743176; 550 tested, under 10 active; mouse ESC E14, Ring1 mRNA RT-qPCR fold change; fold change at 33 µM;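 active means Ring1 gene expression raised more than 2-fold over untreated cells in both replicates at either tested dose; inconclusive means only one replicate above 2-fold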;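 further: Ring1 transcript normalised to actin housekeeping signal by TaqMan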
esBAF Fgf4 qPCR – esBAF inhibition confirmed by Fgf4 repression. mouse ESC E14, Fgf4 mRNA qPCR fold change; hits give low values. Fgf4 expression fold change at 33 µM. AID 743177. shares compounds with esBAF inh. hit rate 4% among 550;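 active means Fgf4 expression under 0.8 fold of control in both repeat measurements at one or both tested doses; inconclusive means under 0.8 fold in just a single repeat measurement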;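 further: Fgf4 transcript normalised to actin in duplex TaqMan qPCR; cells exposed to compound for 24 h before lysis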
Bmi1 derepress – confirmation of esBAF inhibitors: Bmi1 de-repression in mouse ESCs; AID 743180; shares compounds with esBAF inh; fold change at 33 µM; 550 tested, under 10 active; mouse ESE14 ES cells, Bmi1 mRNA qPCR fold; hits give high values;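 active means Bmi1 expression fold change above 6 at either tested concentration, seen in replicate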;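 further: higher fold means more Bmi1 de-repression and stronger esBAF inhibition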
A549 tox SP – cytotoxicity in A549 cells; shares compounds with esBAF inh; plate reader; cell viability change % (negative = cytotoxic), % at 25 µM, hits read low; 550 tested, under 10 active; AID 743188; call rule not given here
HepG2 tox SP – cytotoxicity in HepG2 cells | plate reader; hits give low values | activity change, negative = inhibition, % at 25 µM | shares compounds with esBAF inh | hit rate 4% among 550; in the data active means activity change below about -50%
HEK293 tox SP – cytotoxicity in HEK293 cells. plate reader. activity change, negative = inhibition, % at 25 µM, hits read low. shares compounds with esBAF inh. hit rate 3% among 550; in the data active means activity change below about -38%, passing the limit was not always enough
FGF22 binding-2 – FGF22 (human) binding in thermal shift; hit rate 2% among 1,000; thermal shift activity, °C (ΔTm) at 38 µM; recombinant FGF22 thermal shift, SYPRO orange fluorescence; shares compounds with FGF22 binding-1;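 active means fitted rise in melting shift crosses a set limit at or below the top valid dose tested; inconclusive means flat fit at mid-level activity, or a poor quality fit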
TSA no protein – shows thermal shift signal without protein, FGF22 counter-screen; shares compounds with FGF22 binding-1; compound-only SYPRO orange thermal shift counter-screen, no protein; AC50, µM (highest dose often 38 µM); hit rate 2% among 1,000;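 active means rising signal whose fitted curve reaches the 0.54 level within the top valid dose, showing a melting point, actives reach about 13 µM in these data; inactive means the rest, including activity in the opposite direction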; further: value is where the raw curve crosses a fixed level and not half-maximal
Large screens that a line does not name were inactive (follow-up assays come after a bar, where shown).

COc1ccc(C#Cc2ccc([C@H]3[C@H](CO)N4CCCCN(C(=O)Cc5cccnc5)C[C@@H]34)cc2)cc1	none (no result: Wnt bcat act, SMARCA2 activ, MITF TRPM1 HTS, esBAF inh)
CC=Cc1ccc2n(c1=O)C[C@H]1[C@H](CO)[C@@H](C(=O)OC)[C@@H]2N1C(=O)CC (mixture of isomers)	none (no result: Wnt bcat act, SMARCA2 activ, MITF TRPM1 HTS)
C/C=C/c1ccc(C2[C@@H]3CN(Cc4cccc(F)c4)C[C@H]2N3)cc1 (stereo partly drawn)	none (no result: FGF22 binding-1, Wnt bcat act, SMARCA2 activ, MITF TRPM1 HTS, esBAF inh)
OC1/C(=C/c2ccc(F)cc2)N2CCC1CC2 (stereo not drawn)	FGF22 binding-1 43 (no result: esBAF inh)
O=P1(c2ccccc2)Nc2ccccc2N1c1ccccc1 (stereo not drawn)	AF4-AF9 inh 28 (no result: esBAF inh)
CCC(C)n1c(O)c(C(c2ccccn2)c2c(O)n(C(C)CC)c(=S)[nH]c2=O)c(=O)[nH]c1=S (stereo not drawn)	FGF22 binding-1 26 | FGF22 binding-2 inactive | TSA no protein inactive
N/C(=N\[N+](=O)[O-])NCCCC(NC(=O)CNC(=O)c1ccccc1)C(=O)O (stereo not drawn)	FGF22 binding-1 2.5 (no result: esBAF inh) | FGF22 binding-2 inactive | TSA no protein inactive
CCC(=O)N1[C@@H]2c3ccc(-c4cccc(F)c4)c(=O)n3C[C@H]1[C@H](CO)[C@H]2C(=O)OC	none (no result: Wnt bcat act, SMARCA2 activ, MITF TRPM1 HTS)
Cc1[nH]c2ccccc2c1C1=CCNCC1	AF4-AF9 inh 38
CCC(=Nc1ccccc1N)c1c(O)[nH]c(=O)[nH]c1=O	esBAF inh 51
CN1C(=O)NC(=O)C(N=Nc2ccc(Cl)cc2)C1=O (stereo not drawn)	esBAF inh 42
CCc1ccc(N2C(=O)NC(=O)/C(=C/c3cccn3CCOc3ccc(C(C)CC)cc3)C2=O)cc1 (stereo not drawn)	FGF22 binding-1 43 (no result: esBAF inh)
CCOc1cccc(CNCCc2c(C)[nH]c3ccc(OC(F)(F)F)cc23)c1O	AF4-AF9 inh 40
C[C@]12CCC3C(CC[C@H]4[C@@H](O)[C@H](O)CC[C@]34C)C1CCC2=O (stereo partly drawn)	FGF22 binding-1 46 (no result: esBAF inh)
O=C1CNC[C@@H]2[C@@H](c3ccc(Br)cc3)[C@H](CO)N12	none (no result: Wnt bcat act, SMARCA2 activ, MITF TRPM1 HTS, esBAF inh)
O=C(c1cccc2ccccc12)C1CCCN(Cc2ccon2)C1 (stereo not drawn)	FGF22 binding-1 2.2 (no result: esBAF inh) | FGF22 binding-2 inactive | TSA no protein inactive
OC1/C(=C/c2ccc(Cl)cc2Cl)N2CCC1CC2 (stereo not drawn)	none
O=C(O)[C@H]1[C@H](CO)[C@H]2Cn3c(ccc(-c4cncnc4)c3=O)[C@@H]1N2C(=O)NC1CCCC1	none (no result: Wnt bcat act, SMARCA2 activ, MITF TRPM1 HTS)
Nc1ccccc1C(=O)OCCc1ccccc1	Wnt bcat act 68, MITF TRPM1 HTS 85 (no result: AF4-AF9 inh)
COc1ccc(C(O)(c2cncnc2)C2CC2)cc1 (stereo not drawn)	none (no result: Wnt bcat act, SMARCA2 activ, MITF TRPM1 HTS, esBAF inh)
OC(CNCCc1c[nH]c2ccccc12)c1ccccc1 (stereo not drawn)	FGF22 binding-1 1.4 | FGF22 binding-2 inactive | TSA no protein inactive
O=C(O)[C@H]1[C@H](CO)[C@H]2Cn3c(ccc(-c4ccccc4F)c3=O)[C@@H]1N2C(=O)Nc1ccccc1	none (no result: Wnt bcat act, SMARCA2 activ, MITF TRPM1 HTS)
CC[n+]1c(-c2ccccc2)c2cc(N)ccc2c2ccc(N)cc21	AF4-AF9 inh 30 (no result: esBAF inh)
CCOc1cc2c(cc1OCC)-n1cccc1C(c1ccccc1F)NC2 (stereo not drawn)	AF4-AF9 inh inconclusive
COc1cc2c(C(=O)O)c(C)n(C)c2cc1Br	FGF22 binding-1 43 (no result: Wnt bcat act, esBAF inh)
CCCCCn1c(=O)c(C(=O)Nc2ccccc2Cl)c(O)c2ccccc21	esBAF inh 100 (no result: MITF TRPM1 HTS) | esBAF Ring1 qPCR inactive | esBAF Fgf4 qPCR inactive | Bmi1 derepress inactive | A549 tox SP inactive | HepG2 tox SP inactive | HEK293 tox SP inactive
CCOc1cc2c(cc1OCC)-n1cccc1C(c1cc(OC)ccc1F)NC2 (stereo not drawn)	AF4-AF9 inh 27
C=CCN1C(=O)NC(=O)/C(=C\c2ccc(-c3ccccc3[N+](=O)[O-])o2)C1=O	Wnt bcat act 48 (no result: esBAF inh)
CC(C)C(NC(=O)OCc1ccccc1)P(=O)(Oc1ccccc1)Oc1ccccc1 (stereo not drawn)	none (no result: FGF22 binding-1, AF4-AF9 inh, Wnt bcat act, MITF TRPM1 HTS, esBAF inh)
Cc1cccc(S(=O)(=O)N2[C@@H]3Cn4c(ccc(-c5cccc(F)c5)c4=O)[C@H]2[C@@H](C(=O)O)[C@@H]3CO)c1	none (no result: FGF22 binding-1, AF4-AF9 inh, Wnt bcat act, SMARCA2 activ, MITF TRPM1 HTS)
O=C1CCN(C(=O)Cc2ccccc2[N+](=O)[O-])CC1	FGF22 binding-1 44 (no result: esBAF inh)
O=C(Cc1ccccn1)N1CCCCN2[C@H](CO)[C@H](c3ccc(C#Cc4ccccc4)cc3)[C@@H]2C1	none (no result: Wnt bcat act, SMARCA2 activ, MITF TRPM1 HTS, esBAF inh)
CC1(C)CN=C(Nc2nc3ccccc3s2)S1	esBAF inh 50 (no result: FGF22 binding-1, AF4-AF9 inh, Wnt bcat act)
CCOc1cc2c(cc1OCC)-n1cccc1C(c1cccc(F)c1)NC2 (stereo not drawn)	AF4-AF9 inh 26
COC(=O)[C@H]1[C@H](CO)[C@H]2Cn3c(ccc(C4=CCCCC4)c3=O)[C@@H]1N2Cc1cccnc1	none (no result: Wnt bcat act, SMARCA2 activ, MITF TRPM1 HTS)
CCC(C)n1c(O)c(C=NC(C)c2ccccc2)c(=O)[nH]c1=S (stereo not drawn)	none (no result: esBAF inh)
CCOc1cc2c(cc1OCC)-n1cccc1C(c1ccc(C)cc1C)NC2 (stereo not drawn)	AF4-AF9 inh 26
CCC(=NCCc1ccccc1)c1c(O)[nH]c(=O)[nH]c1=O	none (no result: AF4-AF9 inh, MITF TRPM1 HTS, esBAF inh)
COC(=O)[C@H]1[C@H](CO)[C@H]2Cn3c(ccc(/C=C/c4ccccc4)c3=O)[C@@H]1N2C(=O)C1CCC1	none (no result: Wnt bcat act, SMARCA2 activ, MITF TRPM1 HTS)
COc1ccc(OC(=O)N(C)C[C@@H]2OCc3ccccc3-c3c(n(C)c4ccccc34)C(=O)N([C@@H](C)CO)C[C@H]2C)cc1	none (no result: FGF22 binding-1, Wnt bcat act, SMARCA2 activ, MITF TRPM1 HTS, esBAF inh)
